The whole screen tested about 6,900 compounds, of which fewer than 10 were called active. The call rests on the fitted dose curve; in most records, active means well fitted curve in the direction sought with a large enough effect; inconclusive means small, poorly fitted or top-dose-only effect, or another doubt; inactive means no such curve, though single readings can be large or run the other way. These entries were drawn from the full list.
Target: Metallo-beta-lactamase type 2 (Klebsiella pneumoniae) (UniProt C7C422)
Test: qHTS to identify inhibitors of the New Delhi Metallo-beta-lactamase (NDM): primary screen against the NCATS Gemini Collection; further: % of control where 0% means no effect
Settings: NDM-1 enzyme, meropenem hydrolysis, absorbance 300 nm; series mostly up to 38.4 µM; activity % (negative = inhibition): at the top concentration
From the text: Assay Submitter (PI): James Inglese Ph.D., Patricia Dranchak Ph.D., Mahesh Aitha Ph.D. Assay Development and Screening Technology Laboratory (ADST) National Center for Advancing Translational Sciences (NCATS), Rockville, MD National Institute of Health (NIH), Bethesda, Maryland The metallo-beta-lactamases (MBL) are a main antibiotic resistance mechanism evolved by bacteria. There is an urgent clinical need for MBL inhibitors to mitigate this growing threat. To support a machine-based learning study, qHTS has been used to experimentally test inhibitors identified by prediction tools.
PROTOCOL TABLE (as described by Inglese et al., 2007) SEQUENCE No. (e.g., 1, 2, 3, etc.); […] (e.g., enzyme, Incubation, Reagent, etc.); VALUE; DESCRIPTION 1; NDM-1; 4 uL of 3 nM enzyme [2 nM final] in 50 mM HEPES (pH 7.0), 1 uM […], 0.01% Tween20; Use BioRaptr to dispense into Aurora black, clear bottom low base 1536-well plates 2; Compounds; 23 nL; Use Pin Tool (Wako) to transfer DMSO control and library compounds in DMSO 3; Incubate; >30 min 4; Reagent; 2 uL of 150 uM meropenem [50 uM final] 5; Incubate; 30 min. 6; Detector; Absorbance at 300 nm (bandwidth = 5 nm, 25 flashes/well) on Tecan Infinity NOTES (numbers refer to sequence above) 1; Column 1 of each plate received assay buffer without enzyme and columns 2-48 received enzyme for a final assay concentration of 2 nM. 2; Control plate contained DMSO in columns 1, 2, 3, and 4. 3; Compound interaction with enzyme. 4; Meropenem substrate was prepared in the same assay buffer as step 1 for a final assay concentration of 50 uM and added to all wells across the assay plates. 5; Substrate interaction with enzyme, plateau phase of kinetics. 6; Default reader settings were applied for absorbance read at 300 nm, bandwidth = 5 nm, 25 flashes/well. References: Inglese J, Shamu CE, Guy RK. 2007. Reporting data from high-throughput screening of small-molecule libraries. Nat Chem Biol. doi:10.1038/nchembio0807-438 Yasgar A, Shinn P, Jadhav A, Auld D, Michael S, Zheng W, Austin CP, Inglese J, Simeonov A. 2008. Compound Management for Quantitative High-Throughput Screening. J Lab Autom 13:79 - 89. doi:10.1016/j.jala.2007.12.004

Metallo-beta-lactamase type 2 (Klebsiella pneumoniae), sequence (C7C422 whole entry, looked up): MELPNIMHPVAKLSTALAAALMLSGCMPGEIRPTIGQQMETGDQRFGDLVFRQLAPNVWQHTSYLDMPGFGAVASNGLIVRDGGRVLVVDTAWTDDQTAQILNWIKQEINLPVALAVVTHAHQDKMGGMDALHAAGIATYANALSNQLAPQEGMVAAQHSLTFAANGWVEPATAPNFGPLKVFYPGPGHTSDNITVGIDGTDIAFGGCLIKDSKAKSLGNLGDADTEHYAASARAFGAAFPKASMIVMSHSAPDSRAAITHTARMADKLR

Activity % (negative = inhibition), inactive:
N#Cc1ccccc1-c1cc2c(ccn2Cc2ccncc2)c(N2CCOCC2)n1 0.932% [at 57.5 µM]
COc1cc(CC2(CCC(=O)N3CCC(Oc4cccc(F)c4)CC3)CCC(=O)N2)ccc1F (stereo not drawn) 9.28%
CN1CCN([C@H]2[C@@H]3OC[C@@H](O3)[C@@H](NCc3ccc(-c4ccccc4)cc3)[C@@H]2O)CC1 0.426% [at 57.5 µM]
CC(C)(C)c1nc(C(=O)NCc2cccnc2)n2ccccc12 21.7%
CN1CCN(C(=O)c2cncc(N[C@H]3C[C@@H]4OCC[C@H]34)n2)CC1 3.03%
COc1ccc(C(=O)N2CCC3(CCC3OC)CC2)cn1 (stereo not drawn) 2.44%
CCC1(N2CCN(S(=O)(=O)c3cccs3)CC2)CCN(S(C)(=O)=O)C1 (stereo not drawn) 0.936%
Cn1cc(CN[C@H]2C[C@H]3C(=O)NC[C@@H](CCC(=O)NCc4ccccc4)N3C2)c2ccccc21 1.89%
CCc1nc(-c2c3n(c(=O)n(CC(=O)OC)c2=O)CCCC3)no1 0.26%
O=C(c1n[nH]c2ccccc12)N1CC2CC(C1)[C@H]1CCCC(=O)N1C2 (stereo partly drawn) 17%
COCc1nnc2n1CCC(NC(=O)Cn1nc(C(F)(F)F)cc1C)CC2 (stereo not drawn) -0.452%
Cc1ccc(C(C(=O)O)N2CCC(C(=O)N3CCCC3)CC2)c(C)c1 (stereo not drawn) -7.75%
O=C(NCCCn1ccnn1)c1cccc(S(=O)(=O)N2CCOCC2)c1 12.3%
CC(=O)N1CCC(N2CC[C@H](c3nc4ccccc4s3)C2)CC1 60.4% [at 57.5 µM]
N[C@H]1CN(C(=O)c2cccc(-n3cnnc3)c2)C[C@@H]1c1ccccc1 -3.3%
COCC1CN(Cc2c(C)n[nH]c2C)CC12CCNCC2 (stereo not drawn) -1.59%
COc1ccc(Cn2c3c(c(=O)n2Cc2ccccc2)CCN(C(=O)CCc2cccnc2)C3)cc1 -1.23%
CCn1c(C(=O)OC)c(NC(C)=O)c2cc(NC(C)Cc3ccccc3OC)cnc21 (stereo not drawn) -0.817%
COc1cccc(CN2CC(Oc3ccccc3C(=O)NC3CC3)C2)c1 47%
CN(Cc1cc(C[C@@H]2C[C@H](NC(=O)C(C)(C)C)C2(C)C)no1)c1ccccc1 -0.493% [at 57.5 µM]
Cc1cc2nc3n(c(=O)c2n1CC(=O)NC1CCCCC1)CCCCC3 6.24%
COCCN1CCCCCC(O)c2cc(C(=O)NCc3ccc(F)cc3)ccc21 (stereo not drawn) -7.68%
O=C(CCn1ccn2nc3c(c2c1=O)CCCC3)N1CCSCC1 5.47%
CCN(C1CCOCC1)C1CN(C(=O)c2ccccn2)C1 5.74%
CN1CC[C@H]2CN(C(=O)c3scc4c3OCCO4)C[C@@]2(C(=O)O)C1 41.3%
Cc1cc(C(=O)N2CC[C@H](NS(=O)(=O)c3cn(C)cn3)C[C@H]2C(=O)N[C@H](Cc2c[nH]c3ccccc23)C(N)=O)n(C)n1 4.3%
Cc1cccc(C(=O)N2CCCCCCN(C)C(=O)[C@@H]3CCC[C@@H]32)c1 16.9%
CCN(CC)C(=O)[C@@H]1C[C@@H](NC(=O)c2ccn(CC)c(=O)c2)CN1C(C)=O 25%
COC[C@@H]1CN(C(=O)Cc2c(C)noc2C)C[C@H]1c1ccccn1 -1.66%
O=C(NC1CCN(c2ccnc3ccnn23)C1)c1cc(F)ccc1Br (stereo not drawn) 5.28%
COCC(=O)N[C@H]1C[C@@H](CO)N(Cc2scnc2C)C1 1.25%
COc1ccc2cc(C3CN(C(=O)CNC(=O)C(C)C)CCO3)ccc2c1 (stereo not drawn) -1.68%
COc1ccc(C(=O)Nc2ccc3c(c2)CN(CCc2ccccc2)C(=O)C(C)O3)cc1OC (stereo not drawn) 22.1%
COc1ccc(-c2cn(C)c(=O)n3cc(CN4CCNC(=O)C4)nc23)cn1 -6.58% [at 57.5 µM]
CCCC(C)N1CC2(CCN(C(=O)c3cnn4c3CCCC4)CC2)OC1=O (stereo not drawn) 2.01%
CCCN1CC2(CCN(Cc3nc(CCOC)no3)CC2)CC1C(=O)O (stereo not drawn) 11.1%
O=C(Cc1ccsc1)Nc1ccc2c(N3CCCC3)ncnc2c1 1.1%
CN(C)Cc1nnc(C2CC(NC(=O)Cc3noc4ccccc34)C2)n1C (stereo not drawn) 3.59%
O=C1NC2(CCN(Cc3ccccc3C(F)(F)F)C2)COc2ccccc21 (stereo not drawn) 13.6%
CN(C)C[C@@H]1CN(Cc2ccncc2)C[C@H]1NC(=O)Cc1ccsc1 -3%
COCc1ncc(C)n1C1CCCN(C(=O)CCCc2ccccc2)C1 (stereo not drawn) -0.663%
O=C(CC1CCCC1)N1CCCC(c2nn[nH]n2)C1 (stereo not drawn) -0.11%
O=C1c2ccccc2CN1C1CCN(Cc2cccc3ccccc23)CC1 -1.67%
COc1ccc(-c2ccccc2NC(=O)C2CCCN(CC=C(C)C)C2)cc1 (stereo not drawn) 3.28%
O=C1NCCOCCN(S(=O)(=O)c2ccc3c(c2)CCC3)[C@@H]2CCCC[C@H]12 18.1%
CC(=O)c1cc(C(=O)NCc2c(C)ncc3c2CCNC3)[nH]n1 1.33%
COc1ccc(C(=O)N2CCC([C@@H]3CNC[C@H]3CO)CC2)cc1 -3.89%
CNC(=O)[C@@H](C1CC1)N1CCC[C@H]1C(=O)NCc1cccnc1 24.8% [at 57.5 µM]
COC(=O)NCC(=O)N1CC[C@@H]2[C@@H](CCC(=O)N2CCc2ccccc2)C1 -4.62%
CCn1c(CN2CCN(c3nc4ccccc4s3)CC2)nnc1C1CC(N)C1 (stereo not drawn) -5.98%
CCn1cc(S(=O)(=O)NCC2Cn3cccc3C(=O)N2C)cn1 (stereo not drawn) -1.08%
COc1ccc(CN2CCCC3(Cc4ccccc4CNC3=O)C2)c(OC)n1 (stereo not drawn) 11.1%
Cc1cc(C)n(CCc2c(-c3ccccc3)ncn2C(C)CCCC(C)(C)O)n1 (stereo not drawn) -2.56%
CCc1nc(-c2c3n(c(=O)n(CC(=O)NC4CCCC4)c2=O)CCCCC3)no1 -0.651%
CC(C)Cc1cc(CN2CCC(CO)(CN3CCCC3)CC2)[nH]n1 6.63%
OC1(CN2CCC(c3nc(-c4ccccc4)no3)CC2)CNCCOC1 (stereo not drawn) 1.84%
CCN1CC2(CCN(Cc3nc(COC)no3)CC2)CC(c2ccccc2)C1=O (stereo not drawn) 16.1%
Cc1noc(C)c1CCCNC(=O)c1ccc(NC[C@H]2C[C@H]3C=C[C@H]2C32CC2)nc1 16.1%
CN(C)c1cccc(C(=O)NC2CCN(c3cc(-c4cccs4)[nH]n3)C2)c1 (stereo not drawn) -5.08%
COc1ccccc1-c1ccc(CN2CCCC(c3nc4ccc(C)cc4c(=O)[nH]3)C2)cc1 (stereo not drawn) 2.11%
C[S+](=O)([O-])N1CCC(Cn2ccc3c(N4CCOCC4)nc(-c4cccc5[nH]ncc45)cc32)CC1 33.7%
O=C(c1ccccn1)N1CCCC2(CNc3ccccc3[S+](=O)([O-])N2)C1 (stereo not drawn) 27.6%
CN1CCCC(CN(C)C(=O)c2cc(-c3cnn(CCO)c3)nc3ccccc23)C1 (stereo not drawn) 0.511%
Cc1cnc(C2CC2)n1C1CCCN(C(=O)c2ccoc2)C1 (stereo not drawn) 1.2%
COc1ccc(C(=O)N2CCC3(CC2)OCC(C(=O)NC2CC2)N3C(=O)c2cccc(C)c2)cc1 (stereo not drawn) 15.3%
Cc1ccsc1CN1CCc2nc(N3CCOCC3)[nH]c(=O)c2CC1 5.27%
O=C1NC2(CCCN(Cc3cncs3)C2)COc2ccccc21 (stereo not drawn) -0.209%
CCS(=O)(=O)Nc1ccc(C)n(CC(=O)NC2CCCCC2)c1=O 7.41%
